Assay outcomes as filed in PubChem.
Pf Dd2 growth – blocks in vitro growth of P. falciparum Dd2. P. falciparum Dd2 growth, SYBR Green, 72 h. Potency, µM (series often up to 28.9 µM), without a hit: at the top dose activity, negative = inhibition, usual class: inhibitors. 120,000 tested, 4.3% active. AID 1347417; active means well fitted inhibition curve with a large enough effect;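 further: plate controls were DMSO vehicle for no effect and reference drug for full effect; nearly all actives have a fitted effect of over 65% in size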
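Readout: SYBR Green fluorescence, 485 nm excitation, 535 nm emission, after ~16 h lysis at 37C. Before that, Dd2-infected red cells (2.5% hematocrit) grew 72 h with compound, 29 uM top final concentration.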
* marks the source's active call; other numbers are inactive results; i = inactive; ! = not confirmed by another sample; [ ] = dose if it differs, or a comment. The sample as a whole holds a higher share of hits than the screen did. Potency means the concentration at half of the fitted maximal effect.

SMILES | Pf Dd2 growth
Cc1ccc(CCNc2ncnc3onc(-c4ccc(Cl)cc4)c23)cc1 | i
O=C1NCC2(CCN(C(=O)c3ccc(C(F)(F)F)cc3)CC2)Oc2ccccc21 | i
Cc1cnc(C(=O)NC2C[C@H]3CC[C@@H](C2)N3C(=O)CCC2CCCC2)cn1 (stereo not given in full) | i
Cc1cccc(NC(=O)Cn2c(-c3cccc(Cl)c3)nc(C)c(CCO)c2=O)c1 | -3%
COCCN1CCNc2cc(Nc3ccc(N4CCOCC4)cc3)ncc2C1 | -20%[44.1 µM]
Cc1noc([C@@H]2CC(F)(F)CN2S(=O)(=O)c2ccc(F)cc2)n1 | 14%
Cn1nc(C(=O)NCCc2noc(-c3ccncc3)n2)c2ccccc21 | -19%
Nc1c(C(=O)Nc2cccc(Br)c2)sc2nc3c(cc12)N1CCC3CC1 | i
CC(=O)c1cccc(NC(=O)Cn2ccn3nc(-c4ccccc4)c(CO)c3c2=O)c1 | i
Cc1nnc(N2CCC(C(=O)NC3CCC(C)CC3)CC2)c2nn(-c3ccc(Cl)cc3)c(C)c12 (stereo not given) | 3%
Cc1cnn(CCC(=O)NC2CCN(c3ccc(=O)n(C)n3)CC2)c1 | -17%
Cc1[nH]c2ccccc2c1C(c1ccccc1)c1ccc(Cl)s1 (stereo not given) | 8.9µM*
COc1ccccc1-c1cc(C(=O)N2CCOCC2)c2cnn(C)c2n1 | -3%
Cn1ccnc1CN1CCCC12CCN(c1ccc(C(F)(F)F)cn1)CC2 | i
CN(Cc1ccccc1)C(=O)c1cc(-c2ccncc2)cn1C | -20%
COc1ccc2c(c1)c(=O)c(S(=O)(=O)c1ccccc1)cn2CC(=O)Nc1ccc2c(c1)OCO2 | -2%
COc1ccccc1N1CCN(C(=O)Cn2ccn3nc(-c4ccc(F)cc4)c(CO)c3c2=O)CC1 | 8.9µM*
COCCNC(=O)[C@@H]1C[C@@H](O)CN1C1CCN(C(=O)c2cccc(OC)c2)CC1 | -13%
CCCOc1ccc(-c2nn(-c3ccccc3)cc2C2NC(=O)NC(C)=C2C(=O)OC)cc1 (stereo not given) | 10µM*
CCCCOc1cccc(C(=O)N2CCN(CCc3ccncc3)CC2)c1 | -29%
c1ccc(-c2ccc3ncc(Nc4ncccn4)n3n2)cc1 | i
Cc1ccc2nc(C3CCN(Cc4cccs4)CC3)[nH]c(=O)c2c1 | -1%[44.1 µM]
Cc1ccc(-c2nnc(Nc3ccc(Br)cc3)c3ccccc23)cc1S(=O)(=O)NCC1CCCO1 (stereo not given) | 10µM*
CCNC(=O)[C@@H]1C[C@@H](O)CN1C1CCN(C(=O)c2cccc(OC)c2)CC1 | -11%
CCN(CC)CCCNC(=O)c1nn(-c2ccc(OC)c(Cl)c2)c(=O)c2c1c1ccccc1n2C | 1µM*
SMILES | Pf Dd2 growth
COc1cccc(CC(=O)N2[C@@H]3CC[C@H]2CC(NC(=O)c2ccncc2)C3)c1 (stereo not given in full) | -1%
COc1ccc(C)cc1NC(=O)C1CCN(C(=O)c2ncn3c2COC(c2ccc(F)cc2)C3)CC1 (stereo not given) | -16%
O=C1NCCCCCCN(Cc2ccncc2)[C@@H]2CN(S(=O)(=O)c3cccnc3)CC[C@H]12 | -15%
COCCN1C(=O)[C@H]2CN(C(=O)c3ccncc3)C[C@H]2C1=O | -5%
Cc1ccc(C)c(OCC(=O)c2ccc3c(c2)N(C(C)C(=O)NCC2CCCO2)C(=O)CO3)c1 (stereo not given) | i
COc1ccc2c(c1)-c1nc(NC(=O)c3ccc(C)cc3)sc1CC2 | 11µM*
COc1ccc(N2CCN(C(=O)c3cc(S(=O)(=O)N4CCCCCC4)cn3C)CC2)cc1 | -20%
COc1ccccc1CNC(=O)[C@H]1CN2CC[C@H]1C[C@@H]2Cn1cc(-c2ccccc2)nn1 | -29%[44.1 µM]
O=C(NC1CCCC1)c1ccc(CSc2nc3cccnc3n2Cc2cccc(F)c2)cc1 | -10%
COc1ccc(C(CNC(=O)c2ccc(F)cc2)N2CCCC2)cc1 (stereo not given) | -4%
O=C1O[C@@H]2CN(S(=O)(=O)N3CCCC3)C[C@@H]2N1CCCc1ccc(F)cc1 | -15%
CC(=O)Nc1ccc(CN2CCC3(CC2)CC(c2cccc(C(F)(F)F)c2)=NO3)cc1 | 10µM*
Cc1ccccc1C(=O)N1C(C(=O)NC(C)C)COC12CCN(C(=O)c1ccc(Cl)cc1)CC2 (stereo not given) | i
COCCOCC(=O)N1CC(Oc2cccc(-c3nc(C)no3)c2)C1 | i[5.79 µM]
CN(C)CCNC(=O)c1c(OCC2CC2)cc(=O)n2c1CCOCC2 | -12%
O=C(c1ccccc1)N1C[C@@H]2C[C@H](C1)c1ccc(-c3cncnc3)c(=O)n1C2 | -7%[44.1 µM]
CCCC1=Nc2cc(C(=O)NCCc3ccccc3)ccc2Sc2ccc(C)cc21 | 6.3µM*!
COc1ncc(-c2nc(-c3c(C)noc3C)cc3c2cc(C)n3CCN(C)C)cn1 | 14µM*
Cc1noc(C)c1Cc1ccc(C(=O)NC2CCc3n[nH]c(=O)n3CC2)o1 (stereo not given) | 2%
O=S(=O)(Cc1ccccc1)NC[C@H]1Cn2c(-c3ccc(Cl)cc3)cnc2CO1 | -7%[44.1 µM]
COc1ccc(C(=O)N2CCC3(CC2)OCC(C(=O)NCC(C)C)N3C(=O)c2ccc(C)cc2)cc1 (stereo not given) | i
